Laboratory results as given in PubChem BioAssay AID540332 (The Scripps Research Institute Molecular Screening Center, 2011).
Values without a mark were called inactive. No rule for the calls is given here.

System: Imidazoline I2
Assay: selectivity profile across receptors and CYP450s – biochemical, Ricerca HitProfilingScreen, CYP450, set 2, selectivity assay for S1P4 agonist project, profiling panel (AID 540332)
Settings: Central; at 30 µM; active compounds read high

## COCCN=C1S/C(=C\c2cc(C)n(-c3ccc(F)cc3F)c2C)C(=O)N1C
  inhibition: 2%
